# HT1080-NT tox = qHTS for induction of synthetic lethality in tumor cells producing 2HG: qHTS for the HT-1080-NT fibrosarcoma cell line; HT-1080-NT fibrosarcoma viability, CellTiter-Glo ATP luminescence, 48 h; Potency, µM (doses to about 46.1 µM), for the others: top-dose activity, negative = less viability, most hits filed as cytotoxic; 360,000 tested, 1.6% active; AID 686970, 2013;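 further: NT is the 2HG producing partner of a matched IDH1 knockdown line; potency means the concentration at half of the fitted maximal effect; 0% = DMSO-treated cells and -100% = media-only wells without cells; nearly all actives have a fitted effect of over 55% in size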
#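 750 cells/well, RPMI + 5% FBS; 2 h settle, compound pin-transfer, 48 h at 37 degrees C. CellTiter-Glo 10 min RT, luminescence. Normalized to DMSO and media-only wells.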
# HT1080 IDH1KD tx = qHTS for induction of synthetic lethality in tumor cells producing 2HG: qHTS for the HT-1080-IDH1KD cell line; HT-1080 IDH1 knockdown viability, ATP luminescence, 48 h; Potency, µM (top dose mostly 46.1 µM), without a hit: at the top dose activity, negative = toxicity, hits mostly cytotoxic; 360,000 tested, 2% active; AID 686971, 2013;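 further: potency means the concentration at half of the fitted maximal effect; 0% = DMSO wells and -100% = cell-free medium wells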
#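 Luminescent ATP read-out (CellTiter-Glo, 10 min at room temperature) after 48 h compound exposure at 37 °C gave viability of IDH1-knockdown HT-1080 cells. Activity was normalised to DMSO and cell-free wells, then fitted as concentration-response curves.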
# ALOX12 inh = Primary qHTS assay for inhibitors of human arachidonate 12S-lipoxygenase (ALOX12): Round 2 | Polyunsaturated fatty acid lipoxygenase ALOX12 (Homo sapiens), P18054 | Potency, µM (top dose mostly 108 µM), inactives show at the top dose activity change, negative = inhibition, hits mostly inhibitors | 580,000 tested, 1.1% active | purified 12hLO, xylenol orange hydroperoxide absorbance | AID 1671190, 2021; further: potency means the concentration at half of the fitted maximal effect
# Target sequence (P18054 whole entry, looked up): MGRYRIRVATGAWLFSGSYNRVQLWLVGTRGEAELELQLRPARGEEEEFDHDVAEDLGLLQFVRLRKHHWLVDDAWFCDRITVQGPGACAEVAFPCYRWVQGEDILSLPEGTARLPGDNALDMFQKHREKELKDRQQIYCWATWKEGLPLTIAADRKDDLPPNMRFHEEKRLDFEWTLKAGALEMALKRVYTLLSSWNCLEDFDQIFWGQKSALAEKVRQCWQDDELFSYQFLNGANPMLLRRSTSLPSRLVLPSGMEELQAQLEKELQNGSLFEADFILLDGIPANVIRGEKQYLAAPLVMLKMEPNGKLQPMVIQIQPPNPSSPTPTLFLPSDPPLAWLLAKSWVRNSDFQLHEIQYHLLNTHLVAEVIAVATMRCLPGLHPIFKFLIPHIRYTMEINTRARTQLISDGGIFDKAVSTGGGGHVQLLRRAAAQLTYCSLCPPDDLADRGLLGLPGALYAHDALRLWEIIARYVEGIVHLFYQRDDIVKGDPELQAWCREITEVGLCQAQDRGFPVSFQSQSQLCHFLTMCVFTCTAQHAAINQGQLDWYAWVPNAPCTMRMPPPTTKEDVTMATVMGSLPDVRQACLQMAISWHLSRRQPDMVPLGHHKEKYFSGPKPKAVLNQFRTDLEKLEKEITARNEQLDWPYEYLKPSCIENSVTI
#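 Hydroperoxide product was detected by ferrous iron/xylenol orange as the 573 to 405 nm absorbance ratio. Arachidonic acid at 40 uM (final) was turned over for 30 min at room temperature by 150 nM human 12hLO, pH 7.0 Hepes buffer, after 15 min compound preincubation.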
# IL1B secr inh = qHTS for Inhibitors of Inflammasome Signaling: IL-1-beta AlphaLISA Primary Screen; THP-1 LPS/ATP IL-1B secretion, AlphaLISA, 16 h; active compounds read low; activity change, % at 57.5 µM; 360,000 tested, 4.7% active; AID 743279, 2014; in the data active means activity change below about -50%; inconclusive means mostly about -30% to -49%
#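 Secreted IL-1B measured by AlphaLISA bead assay after 16 h compound exposure of THP-1 cells; compounds (final up to 57.5 uM) added 1 h before LPS (250 ng/mL) and ATP (1.25 mM) stimulation; lower signal means less secretion.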
# TDP1 cell noCPT = qHTS for Inhibitors of human tyrosyl-DNA phosphodiesterase 1 (TDP1): qHTS in cells in absence of CPT | Potency, µM (series often up to 46.2 µM), for the others: at the top dose activity change, negative = growth inhibition, usual class: inhibitors | 420,000 tested, 15% active | DT40 Tdp1-/- hTDP1 cells, no CPT, ATP luminescence, 48 h; further: potency means the concentration at half of the fitted maximal effect; nearly all actives have a fitted effect of over 55% in size
#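 Chicken DT40 Tdp1-/- cells complemented with human TDP1, screened without camptothecin (DMSO vehicle only), 400 cells/well. Compounds pin-transferred, cells incubated at 37 °C for at least 48 hr. Growth read as ATP-dependent luminescence (CellTiter-Glo, 30 min at RT).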
# TDP1 cell CPT = qHTS for Inhibitors of human tyrosyl-DNA phosphodiesterase 1 (TDP1): qHTS in cells in presence of CPT. 420,000 tested, 12% active. chicken DT40 Tdp1-/-;hTDP1 cells + 20 nM CPT, ATP luminescence, 48 h. Potency, µM (top dose mostly 46.2 µM), without a hit: at the highest dose activity change, negative = growth inhibition, usual class: inhibitors; further: potency means the concentration at half of the fitted maximal effect; nearly all actives have a fitted effect of over 55% in size
#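 Chicken DT40 Tdp1-/- cells stably complemented with human TDP1 were seeded at 400 cells/well in medium containing 20 nM camptothecin, exposed to pin-transferred compounds, and grown at 37 °C for at least 48 hr. Viability was read as ATP luminescence.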
# * = called active by the depositor; ? = inconclusive; · = no result given; [ ] = dose if it differs, or a comment. The full list was thinned out, with hits kept by preference. Unless noted, the call rests on the fitted dose curve; in most records, active means well fitted curve in the direction sought with a large enough effect; inconclusive means small, poorly fitted or top-dose-only effect, or another doubt; inactive means no such curve, though single readings can be large; an effect the other way counts as inactive or inconclusive. Unless noted, on the % scale 0 is the no-effect control and ±100 the full control effect.
SMILES,HT1080-NT tox,HT1080 IDH1KD tx,ALOX12 inh,IL1B secr inh,TDP1 cell noCPT,TDP1 cell CPT
CCOC(=O)N1CCN(Cc2ccccc2Cl)CC1,22.5%,14.4%,?,13.7,-11.1%,0.4%
COc1ccc(N2CCN(S(=O)(=O)c3ccc4c(c3)NC(=O)CC(=O)N4)CC2)cc1,1.1%,-1.7%,-8.6%,32.8,2.8%,-28.9%
O=C(N/N=C/c1ccccc1OC(=O)c1ccc2c(c1)OCO2)c1cccc(F)c1,?,?,-3.1%,121.6,1.3µM*,1.16µM*
Cc1ccc2c(C)c(CCC(=O)NCc3ccc4c(c3)OCO4)c(=O)oc2c1,·,·,14.8%,·,·,·
COc1cccc(/C=C/c2nc(C#N)c(N3CCN(C(C)=O)CC3)o2)c1,·,·,-21.2%,·,·,·
Nc1ccccc1Nc1cccc(C(F)(F)F)c1,-14.1%,-26.8%,?,-156.9*,?,8.6%
c1ccc(O[C@H]2COCCN(c3nc4ccccc4s3)C2)nc1,·,·,8.3%[176 µM],·,·,·
CC(C)Cn1c(-c2ccncc2)n[nH]c1=S,13.2%,28.1%,?,29.5,4.3%,-1.4%
COc1cc2ccccc2cc1C(=O)NC1CCCC1,2.6%,-3.1%,-14.3%,-16.1,?,?
COc1ccc(C(=O)N2CCc3ccc(C(=O)NCc4cccc(C)c4)cc32)cc1,·,·,-1.9%,·,·,·
CCC(C)C(=O)NCc1ccncc1 (configuration not stated),·,·,3.0%,·,·,·
Cc1ccccc1N/N=C1\CCCNC1=O,-3.9%,2.2%,4.47µM*,-53.8*,-7.8%,-20.6%
COc1ccc(F)c(CN(C)CC2CCCN(CCc3ccc(F)cc3)C2)c1 (configuration not stated),?,?,?,-57.8*,16.4µM*,?
COc1cc2c(-c3ccc4cc[nH]c4c3)c(-c3ccc(C#N)cc3)oc(=O)c2cc1OC,-4.0%,-7.9%,-16.6%,14.8,9.2µM*,5.8µM*
Cc1ccc(-c2cc(C(=O)N3CCC(c4nc(C5CCOCC5)no4)C3)c3ccccc3n2)cc1C (configuration not stated),·,·,12.4%,·,·,·
COc1ccc(C)cc1NS(=O)(=O)c1cc(-c2cnc(C)o2)ccc1C,·,·,3.9%,·,·,·
COc1cc(OC)cc(C(=O)Nc2ccc3nc(N4CCC(C)CC4)cc(C)c3c2)c1,·,·,-19.2%,·,4.61µM*,9.2µM*
O=C(N/N=C/c1cccc2nccnc12)c1ccccc1O,?,-22.3%,0.0%,247.7,3.26µM*,5.8µM*
COc1cc(C(=O)NC(=S)Nc2ccccc2N2CCCC2)cc(OC)c1OC,?,?,?,-9.2,20.6µM*,?
NC(=S)N/N=C/c1cccnc1,·,·,·,·,-2.9%,13.3%
CCc1nnc(NC(=O)C2CC(=O)N(c3n[nH]c4cc(Br)ccc34)C2)s1 (configuration not stated),·,·,6.5%,·,·,·
Cc1ccc(S(=O)(=O)N2CCC(C(=O)N3CCN(Cc4ccccc4)CC3)CC2)cc1,-2.0%,-1.1%,?,6.8,?,20.6µM*
CCc1cnc(Nc2nc(C(N)Cc3ccc(Cl)cc3)cs2)nc1 (configuration not stated),20.6µM*,?,-17.5%,?,?,?
Cc1cc(NC(=O)CCC(=O)N(CC(=O)NCC2CCCO2)c2ccc(C)c(C)c2)no1 (configuration not stated),8.4%,4.2%,-2.2%,0.0,-3.3%,8.2%
c1coc(-c2nc3nc4ccccc4nc3n2CC2CCCO2)c1 (configuration not stated),-0.9%,-4.4%,-2.2%,5.2,?,-13.1%
SMILES,HT1080-NT tox,HT1080 IDH1KD tx,ALOX12 inh,IL1B secr inh,TDP1 cell noCPT,TDP1 cell CPT
O=C(CSc1n[nH]c(=O)n1C1CC1)Nc1cc(Cl)ccc1Oc1ccccc1,-22.1%,-18.6%,4.8%,-14.7,14.6µM*,16.4µM*
CCOc1ccccc1NC(=S)N(CCCN1CCOCC1)Cc1cn(C)c2ccccc12,-4.8%,-7.9%,-12.2%,-10.9,?,16.4µM*
CCc1cc2c(NCc3ccccc3)nc(C)nc2s1,-18.6%,-29.2%,?,-5.4,8.2µM*,16.4µM*
CCOc1ccccc1NC(=O)c1cnc(N2CCOCC2)c2ccccc12,·,·,-38.0%,·,18.4µM*,20.6µM*
CCC[C@@H](CN1CCC[C@H]1CN1C(N)=NC[C@H]1C(C)C)N1C[C@@H]([C@H](C)CC)N(CCCC2CCCC2)C1=N,-0.1%,1.8%,-28.3%,-17.9,?,?
COc1cc(C)ccc1OCc1cc(C(=O)N(Cc2c(C)nn(C)c2C)C2CC2)no1,0.9%,1.3%,-2.7%,-2.0,16.4µM*,?
CCOc1ccc2oc(=O)cc(CN3CCN(C(=O)c4cccc(F)c4)CC3)c2c1,·,·,-18.1%,·,?,?
O=C(CCC1CCCN(Cc2cccc(Cl)c2)C1)NCc1ccccc1F (configuration not stated),28.2%,1.6%,-14.5%,0.0,?,20.6µM*
CC(CC(=O)N1CCN(C(=O)c2ccccc2)CC1)c1ccccc1 (configuration not stated),16.9%,15.0%,0.0%,8.1,-2.3%,6.5%
COc1cc(/C=C/c2nc(C#N)c(N3CCCCC3)o2)cc(OC)c1OC,·,·,-22.9%,·,7.31µM*,8.2µM*
COc1cccc(-c2cc(C(=O)Nc3ccncc3)c3ccccc3n2)c1,-26.4%,-28.9%,0.0%,-11.3,16.4µM*,?
COc1ccc(C(=O)N[C@@H]2C[C@H](Cn3cc(CN(C)C)nn3)[C@@H](O)[C@H]2O)cc1,·,·,-15.0%[176 µM],·,·,·
COc1ccc2sc(-c3ccc(SC)cc3)c(C#CC(C)(C)O)c2c1,?,?,?,-9.5,?,?
COc1ccc(CCN2CCCC(CN(C)Cc3cc(OC)c(OC)c(OC)c3)C2)cc1 (configuration not stated),-23.4%,?,-11.5%,-14.0,16.4µM*,20.6µM*
NS(=O)(=O)c1ccc(Cl)c(C(=O)Nc2ccccc2[N+](=O)[O-])c1,-10.0%,-7.1%,-23.5%,-56.3*,-5.0%,2.6%
